“And” between values parts separate entries of the source, which are not always exact repeats. Identical values can stand only once. Compounds without any hit were thinned out: in the full panel of roughly 83,000, 20% have a hit.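 How to read the values: 0–100, growth inhibition (40 = 60% inhibited); 0, no net growth; -100 to 0, cell death (-40 = 40% of starting cells died; -100 = all dead).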 The source made the active and inactive calls. The calls were made as follows: active = growth percent below 10; inactive = the rest.
Each molecule was assayed on MCF7 breast (assay: NCI-60 one-dose screen, 48 h (100 = growth as untreated, 0 = no growth, -100 = all killed)). Settings: 10 µM unless noted.
`CCCCCCCCCC(=O)CC(=O)c1c(O)cc(O)cc1O` was tested, and the growth was -63.3% [75 µM] (active) and -13.9% [75 µM] (active).
For `COc1ccc(C)cc1NC(=S)C#N`, the growth was 77.9% [100 µM] (inactive) and 4.98% [100 µM] (active).
`O=C(CCc1ccc(O)c(O)c1)c1ccc(O)c(O)c1O` was tested, and the growth was -69.8% [100 µM] (active) and -72.6% [100 µM] (active).
In the case of `COC(=O)C(C(=O)C(=O)NC1Nc2ccc(C)cc2S1)c1nc2ccc(Cl)cc2[nH]c1=O` (stereo unspecified), the growth was 79.7% [100 µM] (inactive) and 65.5% [100 µM] (inactive).
`NC1N=C(c2ccc(Cl)cc2)C2=C(N1)c1ccccc1CC2` (stereo unspecified) was tested, and the growth was 13.4% [100 µM] (inactive) and -96.2% [100 µM] (active).
For `COC(=O)c1cc(C#N)[nH]c1-c1ccsc1`, the growth was 9.03% [100 µM] (active) and -89.1% [100 µM] (active).
`NC(=S)Nc1[nH]c(=S)nc2c1SC1=N/C(=C\c3ccco3)C(=O)N12` was tested, and the growth was 20.2% [100 µM] (inactive) and 4.03% [100 µM] (active).
`CO/C(N)=C(\C#N)N=Cc1ccc2ccccc2c1` was tested, and the growth was 8.6% [100 µM] (active) and 1.15% [100 µM] (active).
`CC(C)=CCc1cc(C2COc3cc4c(c(O)c3C2=O)C=CC(C)(C)O4)c(O)cc1O` (stereo unspecified) was tested, and the growth was -75.7% [100 µM] (active) and -83.3% [100 µM] (active).
For `C=C(C)C(=O)OC1CC2(C)OC(=CC2=O)C(C)CC2OC(=O)C(=C)C12` (stereo unspecified), the growth was -77.3% [100 µM] (active).
In the case of `CC1(C)Oc2ccc3c(=O)cc(-c4ccc(F)cc4)oc3c2C1C(=O)O` (stereo unspecified), the growth was 86.7% [100 µM] (inactive) and 80.6% [100 µM] (inactive).
With `Cc1coc2c1C(OC(=O)C(C)C)C1(C)C(C)CCC(O)C1C2=O` (stereo unspecified) the growth was 21.2% [100 µM] (inactive) and 6.5% [100 µM] (active).
With `COc1ccc2nc(NC(=O)/C(C#N)=C/c3ccccc3)sc2c1` the growth was 4.79% [100 µM] (active) and 1.62% [100 µM] (active).
With `CCOc1cc2c(cc1O)/C(=N/NS(=O)(=O)c1ccc(C)cc1)C[C@@H]1[C@@H]2CC[C@]2(C)[C@@H](O)CC[C@@H]12` the growth was -3.96% [100 µM] (active).
For `C[N+](C)(CCNC(=O)c1cccc2cc3ccccc3nc12)Cc1ccc([N+](=O)[O-])s1`, the growth was 37.1% [25 µM] (inactive) and 55.9% [25 µM] (inactive).
In the case of `CCC(C)C1(O)OC2CC3(C)OC(=CC3=O)/C(C)=C\C3OC(=O)C1(C)C32` (stereo unspecified), the growth was -50% [100 µM] (active) and -100% [100 µM] (active).
